High-throughput results (PubChem BioAssay)
KDM5B inhibitor = inhibitors of human KDM5B histone demethylase | Potency, µM (top dose mostly 57.7 µM), actives largely listed as inhibitors | actives 2.6% (n = 220,000) | KDM5B demethylase, FDH-coupled NADH fluorescence (FDH is formaldehyde dehydrogenase) | Q9UGL1; active means well fitted inhibition curve with a large enough effect; further: 0% is about no effect; nearly all actives have a fitted effect of over 70% in size
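Here, H3K4me3 peptide (12.5 µM in substrate mix) is demethylated by KDM5BΔAP, 200 nM final, after 10 min compound exposure. Formaldehyde product is coupled through FDH (0.25 U/mL in mix) to NADH fluorescence; 30-min ΔRFU feeds dose-response curves.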
Starred values were filed as active, the others as inactive; i = inactive; ! = not active in a repeat. The sample as a whole holds a higher share of hits than the screen did. Potency means the concentration at half of the fitted maximal effect.

SMILES	KDM5B inhibitor
COc1ccc(-c2cc(C(=O)N3CCOCC3)c3c(C)nn(-c4ccccc4)c3n2)cc1	79µM*
CC1(NC(=O)C2CC2)CN(c2ccc(Oc3ccccc3)cc2)C1	i
CCC(C)NC(=O)CSc1nc(-c2ccccc2)[nH]c1S(=O)(=O)c1ccc(C)cc1 (stereo not drawn)	i
Cc1cc(=O)n(CC(=O)Nc2ccc(C(C)C)cc2)c(N2CCN(c3ccccc3)CC2)n1	i
CC(C)CN1CCC[C@H]1c1nc(-c2ccnc(N3CCOCC3)c2)no1	32µM*
COCc1ccccc1-c1nccc2c(=O)cc(-c3cnn(C)c3)oc12	35µM*
Cc1cc(-c2cc(-c3cccs3)nc3c(C)noc23)ccn1	28µM*
O=C(NC[C@H]1Cn2c(-c3ccccc3)cnc2CO1)C1CCCC1	i
C/C(CC(C)C)=N\NC(=O)c1cccc(C)c1	i
O=C(O)C1CCc2nnc(C3CCCN(C(=O)c4ccc5c(c4)OC(F)(F)O5)C3)n21 (stereo not drawn)	i
CC(=O)N1CC(CO)C2(CCN(C(=O)c3nccc4ccccc34)CC2)C1 (stereo not drawn)	i
Cc1cccc(OCC(=O)N2CCCN(c3cc(-c4ccc(Cl)cc4)[nH]n3)CC2)c1	14µM*
COc1ccc(OC)c(CN2CCCn3nc(C)c(-c4cnccc4C)c32)c1	32µM*
CCc1cc(C(=O)NC(C)c2ccccc2)sc1C (stereo not drawn)	i
O=C(Cn1c(=O)oc2ccccc21)N1CCC2(CC1)NCCc1c2[nH]c2ccccc12	i
COc1ccccc1CC(=O)N1CCCc2ncc(C(=O)NCc3cccc(F)c3)cc21	i
O=C(CCC[C@H]1NC[C@@H]2CC1CN(Cc1ccccc1)C2)NCCCc1ccccc1	7.1µM*
COc1ccccc1S(=O)(=O)NCc1ccc(C(=O)Nc2ccc(N3CCCCC3)cc2)cc1	i
CN(C)c1nc2c(c(=O)[nH]1)CCN(Cc1ccc(Cl)c(F)c1)CC2	28µM*
O=C(NCc1cccc(F)c1)c1cnc2c(c1)N(C(=O)Cc1cccc(C(F)(F)F)c1)CCC2	i
COc1ccc(-c2ccc3nnc(CNC(=O)c4ccoc4)n3n2)cc1	32µM*
Clc1cccc(-c2nc(CSc3ncn[nH]3)co2)c1	i
N#CCCn1c(=O)c2c(ncn2C2CCCC2)n(Cc2ccccc2)c1=O	i
Cc1ccc(C(=O)N2CCN(c3cc(-c4ccc(Cl)cc4)[nH]n3)CC2)cc1F	i
CCOC(=O)c1scc(-c2ccccc2)c1S(=O)(=O)Nc1cc(C)cc(C)c1	i
SMILES	KDM5B inhibitor
COc1ccc(OCC2(C)COc3ccc(C(=O)N(C)C)cc3N2)cc1 (stereo not drawn)	i
COc1ccccc1CNC(=O)c1ccc2c(c1)CC(=O)N2Cc1ccc(F)cc1	i
O=C1N[C@H](CC(=O)N2CCN(c3ccccn3)CC2)C(=O)Nc2ccccc21	28µM*
COc1cccc(NC(=O)CCc2ncc(-c3ccc(Cl)cc3)o2)c1	i
CC1(C(=O)NC2CC2)CCCc2cnc(Nc3cccnc3)nc21 (stereo not drawn)	i
O=C1c2cnc(-c3ccc(F)cc3F)nc2OCCN1Cc1ccc(F)cc1F	i
CC1(COc2ccc3[nH]ccc3c2)COc2ccc(C(=O)NCc3cccs3)cc2N1 (stereo not drawn)	40µM*
CC[N+](CC)(CC)CCCOC(=O)C1(c2ccccc2)CCCC1	i
CCc1noc(-c2cccn3c(CNC(=O)c4ccccc4F)nnc23)n1	32µM*
O=C(NCc1ccco1)c1cc2ccc(Cl)cc2[nH]1	i
C=CCOC(=O)C1=C(C)N=C2SC=C(CC(=O)N3CCCC3)N2C1c1cc(OC)cc(OC)c1 (stereo not drawn)	i
COc1ccc(OC)c(NC(=O)NCc2nc(-c3cccc(Cl)c3)oc2C)c1	i
O=C(O)c1ccc2ncccc2c1	i
CC1(C)CC(NC(=S)Nc2ccc(F)c(Cl)c2)CC(C)(C)N1	i
Cc1ccc(C(=O)OCc2ccc(C#N)cc2)cc1O	i
O=C(NCc1ccccc1Cl)C(=O)Nc1cccc2[nH]ccc12	i
S=C(NCCc1ccc(Cl)cc1)Nc1ccc(Nc2ccccc2)cc1	i
CCO[C@H]1CN(C(=O)CCCOc2ccccc2)C[C@@H]1O	i
Cc1cccc(-c2cn[nH]c2C2CCN(C(=O)c3ccccc3OC(F)F)CC2)c1	i
NC(=O)c1cc[nH]c1C1CCCN(C(=O)CCCc2nc3ccccc3s2)C1 (stereo not drawn)	i
COC[C@@H]1CN(Cc2cccc(C#N)c2)C[C@H]1c1ccccn1	i
c1cc(-c2noc([C@@H]3Cc4nc[nH]c4CN3CC3CCCCC3)n2)ccn1	35µM*
Cc1ccc(NC(=O)C2CC(=O)N(c3n[nH]c4cccc(F)c34)C2)cc1C (stereo not drawn)	18µM*
O=c1oc2ccc(Br)cc2cc1S(=O)(=O)c1ccccc1F	i
Cc1noc2c(-c3ccc(N4CCOCC4)cc3)cc(-c3cccs3)nc12	i
SMILES	KDM5B inhibitor
Cc1cnc(C(=O)N[C@@H]2CCC[C@@H]2C(=O)NCc2ccc3c(c2)OCO3)cn1	i
CSc1ccc(NC(=O)c2cc3c(N4CCSCC4)nc(C)cn3n2)cc1	i
COCCNC(=O)[C@H]1C[C@H](Oc2ccccc2)CN1Cc1ccc2[nH]ccc2c1	i
C[S+](=O)([O-])c1cccc(-c2ncc3c(n2)OCCN(CC2CC2)C3=O)c1	i
CN(C)C(=O)CCS(=O)(=O)Cc1coc(-c2ccc(F)cc2)n1	i
CC(C)C(=O)NC1CCCN(C(=O)c2cc(=O)[nH]c3ccccc23)C1 (stereo not drawn)	i
CC(Nc1ccc(-c2nc(CCCc3ccccc3)no2)cn1)c1cnn(C)c1 (stereo not drawn)	28µM*
COc1ccc(-c2cnc(Nc3cccnc3)c3c2CCO3)cn1	i
CC1(CCCCN2CCOCC2)COc2ccc(C(=O)Nc3ccc(Cl)cc3)cc2N1 (stereo not drawn)	25µM*
COc1ccc(OCc2ccc(C(=O)O)o2)cc1	i
c1ccc2c(c1)cnn2CCCNc1ncncn1	i
CN(C)c1cc2c(cc1NC(=O)c1cccs1)n(C)c(=O)c(=O)n2C	i
CCOC(=O)C1=C(C)N(C)C(=O)NC1c1ccc(Br)s1 (stereo not drawn)	i
O=C(O)CCC1CCCN(S(=O)(=O)c2ccccc2)C1 (stereo not drawn)	i
O=C(NCCc1ccccc1F)c1nc2sccn2c1Br	i
O=C(O)CCn1ncc2cc(OCC3CCN(C(=O)Oc4ccccc4)CC3)ccc21	i
CCCCn1c(=O)[nH]c(=O)c2c1nc(-c1ccc(OC)c(OCc3ccccc3)c1)n2C	i
O=C(NC1C2CC3CC(C2)CC1C3)c1cc(-c2ccncc2)nc2ccc(Br)cc12 (stereo not drawn)	i
COc1ccc(NC(=O)c2nc3ccccc3nc2N2CCN(C)CC2)cc1	i
O=C(O)c1ccc(CNCc2ccc(-c3ccccc3)o2)cc1	i
COc1cccc(Nc2cc3c(cn2)CN(Cc2cccnc2)CCN3)c1	i
Cc1ccc2nc(C3CCN(Cc4ccc(C#N)cc4)CC3)[nH]c(=O)c2c1	79µM*!
C=CCNS(=O)(=O)c1cccc(C(=O)Nc2ccc(N3CCCCC3)c3ccncc23)c1	i
CCCN1CCC(N(C)C(=O)Nc2ccc(F)cc2F)CC1	i
CSc1ccccc1C(=O)Nc1ccc(F)cc1F	i
SMILES	KDM5B inhibitor
COc1ccc(C(=O)N2CCCC(c3nn(-c4ccc(OC)cc4)c(=O)[nH]3)C2)cc1 (stereo not drawn)	i
Cn1c(=O)c2cn(S(=O)(=O)c3ccc4c(c3)CCCC4)nc2n(C)c1=O	i
Cc1nnc2n1CCC(NC(=O)NCc1ccco1)CC2 (stereo not drawn)	i
O=C(NCc1nnc2ccc(-c3ccccc3)nn12)c1ccccc1F	28µM*
COc1ccccc1C(=O)N1CCN2C(=O)N(Cc3cccnc3)C[C@H]2C1	i
O=C(Nc1cnc(-c2cccc(Cl)c2)nc1)c1cc(F)cc(F)c1	25µM*
